From PubChem BioAssay (NCATS)
Values joined by “and” are separate entries in the source; they are usually repeats but may differ in a detail not shown here. Equal entries are not always repeated. Records with an inconclusive call do not appear. A call without a number means that no potency is given here. Active and inactive are the calls of the source. Unless noted, calls follow the shape of the dose curve; as a rule, active = well fitted curve in the direction sought with a large enough effect; inconclusive = small, poorly fitted or top-dose-only effect, or another doubt; inactive = no such curve, though single readings can be large; an effect the other way counts as inactive or inconclusive.

Key:
[1] = target: Alpha-galactosidase A (Homo sapiens) (UniProt P06280); test: Counterscreen for Glucocerebrosidase Inhibitors: qHTS Assay for Human alpha-Galactosidase at pH 4.5 (AID 992)
Sequence of Alpha-galactosidase A (Homo sapiens) (P06280 whole entry, looked up): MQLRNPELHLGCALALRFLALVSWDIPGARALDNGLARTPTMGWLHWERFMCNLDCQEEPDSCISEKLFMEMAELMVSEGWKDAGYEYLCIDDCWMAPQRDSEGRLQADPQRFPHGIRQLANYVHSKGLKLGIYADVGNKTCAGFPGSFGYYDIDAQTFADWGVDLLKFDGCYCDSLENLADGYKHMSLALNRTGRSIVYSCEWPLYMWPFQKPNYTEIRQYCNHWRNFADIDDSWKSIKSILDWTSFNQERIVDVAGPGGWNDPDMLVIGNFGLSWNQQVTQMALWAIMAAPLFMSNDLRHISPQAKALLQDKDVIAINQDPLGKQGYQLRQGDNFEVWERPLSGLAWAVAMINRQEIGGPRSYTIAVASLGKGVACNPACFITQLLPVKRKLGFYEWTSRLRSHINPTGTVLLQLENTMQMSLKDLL
Procedure, shortened: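 Each compound is preincubated briefly with 2 nM enzyme before substrate addition (80 uM); plates then sit 20 min at ambient temperature, are quenched with 1M NaOH/1M glycine, and read fluorometrically.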

[2] = target: alpha-glucosidase (Oryza sativa, rice) (UniProt Q653V4); test: Counterscreen for Glucocerebrosidase Inhibitors: qHTS Assay for Rice alpha-Glucosidase at pH 5.0 (AID 997)
Procedure, shortened: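 Endpoint fluorogenic assay at pH 5.0: compounds (0.7 nM to 77 uM) titrated against 4 nM rice enzyme and 400 uM 4-MU-alpha-glucoside for 20 min at room temperature; NaOH/glycine stop, read ex 365/em 440 nm, Hill-fitted AC50.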

[3] = Validation of Assay for Modulators of Lamin A Splicing (AID 1459; active = well fitted curve in the direction sought with a large enough effect in the signal ratio; the % refers to the signal ratio;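 also: cells exposed to compound for two days before reading; ratio rise marks activators and ratio drop marks inhibitors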)
Procedure, shortened: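 S3 HeLa cells stably expressing a lamin A-EGFP splicing minigene and DsRed2 were seeded at 600 cells/well in Opti-MEM with 2% FBS, pin-dosed, and incubated 48 hrs at 37 °C, 5% CO2. Laser-scanning cytometry (488 nm) gave GFP/RFP total intensity ratio.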

[4] = qHTS Assay for Lipid Storage Modulators (AID 1519; calls by dose curve); details: Drosophila S3 cells, BODIPY lipid droplet/cell ratio, laser cytometry, cells loaded with oleic acid
Procedure, shortened: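 Cells seeded at 5,000 per well were treated with compounds over a concentration series and loaded with oleic acid (400 uM, as added). Lipid droplet fluorescence (488 nm excitation, 500-530 nm channel) was read by laser-scanning cytometry and normalized to 20 uM Triacsin C.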

[5] = target: DNA repair nuclease/redox regulator APEX1 (Homo sapiens) (UniProt P27695); test: qHTS Validation Assay for Inhibitors of the Human Apurinic/apyrimidinic Endonuclease 1 (APE1) (AID 1705; also: potency is read from the fitted curve at half-maximal effect;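 as to activity change, negative = inhibition: TAMRA fluorescence gain over two minutes as APE1 cuts a quenched THF abasic duplex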)
Sequence of DNA repair nuclease/redox regulator APEX1 (Homo sapiens) (P27695 whole entry, looked up): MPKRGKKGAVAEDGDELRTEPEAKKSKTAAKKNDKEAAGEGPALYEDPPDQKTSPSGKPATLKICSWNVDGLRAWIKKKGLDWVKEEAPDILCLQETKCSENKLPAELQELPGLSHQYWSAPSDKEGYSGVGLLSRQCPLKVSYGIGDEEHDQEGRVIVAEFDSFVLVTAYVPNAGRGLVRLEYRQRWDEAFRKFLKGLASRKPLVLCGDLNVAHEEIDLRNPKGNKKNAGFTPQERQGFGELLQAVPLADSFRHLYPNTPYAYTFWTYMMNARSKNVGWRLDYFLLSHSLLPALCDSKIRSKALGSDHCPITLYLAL
Procedure, shortened: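 Human APE1 was preincubated with compound for 15 min at room temperature, then 50 nM (final) THF-abasic double-stranded DNA substrate bearing 5'-TAMRA and 3'-BHQ-2 was added. Incision-driven fluorescence rise (ex 525/em 598 nm) was read kinetically.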

[6] = Cell Viability - LYMP2-020 (AID 986); also: nearly all actives have a fitted effect of over 55% in size
Procedure, shortened: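 Cytotoxicity in qHTS format: luminescent ATP readout from CellTiter-Glo after 24 h compound exposure at 37 C in complete medium. LYMP2-020 lymphoblastoid cells were seeded at 2500/well; concentration-response data fitted to the Hill equation for AC50.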

[7] = Cell Viability - LYMP2-022 (AID 987); also: nearly all actives have a fitted effect of over 55% in size; also: potency is read from the fitted curve at half-maximal effect
Procedure, shortened: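 Cytotoxicity read as decreased cellular ATP (CellTiter-Glo luminescence, 30 min room temperature) after 24 hours compound exposure of 2500 lymphoblastoid LYMP2-022 cells/well at 37 C. Concentration-response data fitted with standard Hill equation for AC50.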

[8] = Cell Viability - LYMP2-024 (AID 988); also: nearly all actives have a fitted effect of over 60% in size; also: potency is read from the fitted curve at half-maximal effect
Procedure, shortened: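 Cytotoxicity was taken as a decrease in ATP (CellTiter-Glo luminescence) after 24 hr compound exposure at 37 C of LYMP2-024 lymphoblastoid cells, 2500 cells/well. Concentration-response data were fitted to the Hill equation to give AC50.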

[9] = Cell Viability - LYMP2-026 (AID 989); also: nearly all actives have a fitted effect of over 50% in size
Procedure, shortened: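 Cytotoxicity read as ATP-dependent luminescence (CellTiter-Glo, 30 min room temperature) after 24 h compound treatment at 37 C. LYMP2-026 lymphoblastoid line seeded at 2500 cells/well; AC50 derived by standard Hill equation.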

[10] = Cell Viability - LYMP1-002 - Assay at 24 hr (AID 993)
Procedure, shortened: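 qHTS cytotoxicity at 24 h: CellTiter-Glo ATP luminescence in lymphoblastoid line LYMP1-002 incubated with compound at 37 °C. Concentration-response modeled with the Hill equation for AC50; tetraoctylammonium bromide served as positive control.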

[11] = measured here: cell count channel max response
[12] = measured here: lipid channel max response

Ic1ccc(N2CCN(Cc3c[nH]c4ncccc34)CC2)cc1
outcome [1]: inactive
outcome [2]: inactive
outcome [3]: inactive
activity change, negative = inhibition ([4]; at 57.5 µM (top of the series)): 0.316% (inactive)
max response [4, 11]: -23.2%
max response [4, 12]: -22.2%
Potency [5]: inactive

COc1cccc(C(=O)NCCN2CCN(c3ccc(Cl)cc3)CC2)c1
outcome [1]: inactive
outcome [2]: inactive
outcome [3]: inactive
activity change, negative = inhibition ([4]; at 57.5 µM (top of the series)): -1.54% (inactive)
max response [4, 11]: -16.3%
max response [4, 12]: -18.1%
Potency [5]: inactive

N.N.O=C(O)C1(C(=O)O)CCC1.[Pt]
outcome [1]: inactive
outcome [2]: inactive
outcome [3]: inactive
activity change, negative = inhibition ([4]; at 57.5 µM (top of the series)): 7.88% (inactive) and 0.357% (inactive)
max response [4, 11]: 15.2% and -33.4%
max response [4, 12]: 23.7% and -31.2%
Potency [5]: inactive

CN1C2CCC1CC(OC(=O)C(O)c1ccccc1)C2 (stereo not drawn)
outcome [3]: inactive
activity change, negative = inhibition ([4]; at 57.5 µM (top of the series)): 9.19% (inactive)
max response [4, 11]: 16.5%
max response [4, 12]: 28.9%
Potency [5]: inactive

NC(N)=NC(=O)c1nc(Cl)c(N2CCCCCC2)nc1N
outcome [1]: inactive
outcome [2]: inactive
outcome [3]: inactive
activity change, negative = inhibition ([4]; at 57.5 µM (top of the series)): -1.28% (inactive) and 0.178% (inactive)
max response [4, 11]: 5.25% and -33%
max response [4, 12]: 6.67% and -33.1%
Potency [5]: inactive

N#C/C(=C\c1ccc(O)c(O)c1)C(=O)c1ccc(O)c(O)c1
outcome [1]: inactive
outcome [2]: inactive
outcome [3]: inactive
activity change, negative = inhibition ([4]; at 57.5 µM (top of the series)): -0.353% (inactive)
max response [4, 11]: 19.5%
max response [4, 12]: 19.3%
Potency [5]: 0.282 µM (active)

CC(C)NCC(O)COc1cccc2ccccc12 (stereo not drawn)
Potency [6]: inactive
Potency [7]: inactive
Potency [8]: inactive
Potency [9]: inactive
Potency [10]: inactive
outcome [3]: inactive
activity change, negative = inhibition ([4]; at 57.5 µM (top of the series)): 10.9% (inactive)
max response [4, 11]: 7.26%
max response [4, 12]: 23.9%
Potency [5]: inactive

COc1cc2nc(N3CCN(C(=O)OCc4ccccc4)C(C(=O)NC(C)(C)C)C3)nc(N)c2cc1OC (stereo not drawn)
outcome [3]: inactive
activity change, negative = inhibition ([4]; at 57.5 µM (top of the series)): 1.16% (inactive)
max response [4, 11]: 38.8%
max response [4, 12]: 39.8%
Potency [5]: inactive

CN(C)c1nc(N)c(C(=O)N=C(N)N)nc1Cl
outcome [1]: inactive
outcome [2]: inactive
outcome [3]: inactive
activity change, negative = inhibition ([4]; at 57.5 µM (top of the series)): 1.32% (inactive)
max response [4, 11]: -30.3%
max response [4, 12]: -31.1%
Potency [5]: inactive

O=c1[nH]c2cc(C(F)(F)F)ccc2n1-c1cc(C(F)(F)F)ccc1O
outcome [1]: inactive
outcome [2]: inactive
outcome [3]: inactive
activity change, negative = inhibition ([4]; at 57.5 µM (top of the series)): -0.787% (inactive)
max response [4, 11]: 34.5%
max response [4, 12]: 34%
Potency [5]: inactive

Oc1ccc(C2CNCc3sccc32)cc1O (stereo not drawn)
outcome [3]: inactive
Potency [5]: inactive

N#C/C(=C\c1ccc(O)c(O)c1)C(=O)NCc1ccccc1
outcome [1]: inactive
outcome [2]: inactive
outcome [3]: inactive
Potency [5]: inactive

Cc1cc(NC(=O)Nc2ccc3c(ccn3C)c2)sn1
outcome [1]: inactive
outcome [2]: inactive
outcome [3]: inactive
Potency [5]: inactive

Clc1ccc(N2CCN(Cc3c[nH]c4ncccc34)CC2)cc1
outcome [1]: inactive
outcome [2]: inactive
outcome [3]: inactive
Potency [5]: inactive

CCCCCCOc1ccccc1C(N)=O
activity change, negative = inhibition ([4]; at 57.5 µM (top of the series)): 12.4% (inactive)
max response [4, 11]: 7.6%
max response [4, 12]: 24%

CCCCC/C=C\CC(O)/C=C/c1cccc(CC(O)CCCCO)n1 (stereo not drawn)
outcome [3]: inactive
Potency [5]: inactive

O=C(Nc1ccccc1)c1cc([N+](=O)[O-])ccc1Cl
outcome [1]: inactive
outcome [2]: inactive
outcome [3]: inactive
Potency [5]: inactive

O=C(O)CC1CCCc2ccccc2C1O (stereo not drawn)
outcome [3]: inactive
Potency [5]: inactive

N=C(N)N
activity change, negative = inhibition ([4]; at 57.5 µM (top of the series)): 4.02% (inactive)
max response [4, 11]: 15.8%
max response [4, 12]: 23.8%

CN(C)C(N)=NCCC[C@H](N)C(=O)O
outcome [1]: inactive
outcome [2]: inactive
outcome [3]: inactive
Potency [5]: inactive

Nc1ccc(C(=O)O)c(O)c1
activity change, negative = inhibition ([4]; at 57.5 µM (top of the series)): -7.1% (inactive)
max response [4, 11]: 19.5%
max response [4, 12]: 14%

O=C(O)Cc1ccc(-c2ccccc2)cc1
activity change, negative = inhibition ([4]; at 25.7 µM (top of the series)): 1.48% (inactive)
max response [4, 11]: -7.71%
max response [4, 12]: -5.4%

CNCC[C@H](Oc1ccc(C(F)(F)F)cc1)c1ccccc1
outcome [1]: inactive
outcome [2]: inactive
outcome [3]: inactive

O=C(O)CC[C@@H](C(=O)O)N1C(=O)c2ccccc2C1=O
outcome [1]: inactive
outcome [2]: inactive
outcome [3]: inactive
Potency [5]: inactive

c1ccc(-c2ccccn2)nc1
outcome [1]: inactive
outcome [2]: inactive
outcome [3]: inactive
Potency [5]: inactive

N#C/C(=C\c1ccc(O)c(O)c1)C(=O)NCCCc1ccccc1
outcome [1]: inactive
outcome [2]: inactive
outcome [3]: inactive
Potency [5]: inactive

CC(=O)SCC[N+](C)(C)C
outcome [1]: inactive
outcome [2]: inactive
outcome [3]: inactive
Potency [5]: inactive

CC(=O)N[C@H](C(=O)O)C(C)(C)SN=O
outcome [3]: inactive
Potency [5]: inactive

Nc1nc(Cl)nc2c1ncn2[C@@H]1O[C@H](CO)[C@@H](O)[C@H]1O
activity change, negative = inhibition ([4]; at 57.5 µM (top of the series)): 5.13% (inactive)
max response [4, 11]: 7.07%
max response [4, 12]: 14%

O=C(OCc1ccccc1)c1ccccc1
activity change, negative = inhibition ([4]; at 57.5 µM (top of the series)): 9.34% (inactive)
max response [4, 11]: -2.84%
max response [4, 12]: 6.88%

Fc1ccc(C(OCCCc2cnc[nH]2)c2ccc(F)cc2)cc1
outcome [1]: inactive
outcome [2]: inactive
outcome [3]: inactive
Potency [5]: inactive

Cc1c(Nc2ncccc2C(=O)O)cccc1C(F)(F)F
activity change, negative = inhibition ([4]; at 25.7 µM (top of the series)): -1.24% (inactive)
max response [4, 11]: -9.98%
max response [4, 12]: -11.1%

C[N+](C)(CCCCCC[N+](C)(C)CCCN1C(=O)c2cccc3cccc(c23)C1=O)CCCN1C(=O)c2cccc3cccc(c23)C1=O
outcome [1]: inactive
outcome [2]: inactive
outcome [3]: inactive
Potency [5]: 3.55 µM (active)

OCC1O[C@H](O)C(Cl)C(O)C1O (stereo partly drawn)
outcome [3]: inactive
Potency [5]: inactive

NC(=O)C(=O)O
outcome [1]: inactive
outcome [2]: inactive
outcome [3]: inactive
Potency [5]: inactive

CCCCN1CCC(n2c(=O)[nH]c3ccccc32)CC1
outcome [1]: inactive
outcome [2]: inactive
outcome [3]: inactive
Potency [5]: inactive

c1cnc2c(c1)ccc1cccnc12
Potency [7]: 12.6 µM (active)
Potency [8]: 12.6 µM (active)
outcome [1]: inactive
outcome [2]: inactive
outcome [3]: inactive
Potency [5]: inactive

COc1ccc(/C=C/C(=O)Nc2ccccc2C(=O)O)cc1OC
outcome [1]: inactive
outcome [2]: inactive
outcome [3]: inactive

C[C@@H](NC(=O)/C(C#N)=C/c1ccc(O)c(O)c1)c1ccccc1
outcome [1]: inactive
outcome [2]: inactive
outcome [3]: inactive
Potency [5]: inactive
